Laboratory results as given in PubChem BioAssay (NCATS).
Results filed as inconclusive are left out. Entries that show only a call come without a potency. Calls of active or inactive are those of the source. Calls follow the shape of the dose curve; as a rule, active = well fitted inhibition curve with a large enough effect; inconclusive = small, poorly fitted or top-dose-only effect; inactive = flat fitted curve, though single readings scatter. Numbered stars: 1 amine (or outer) side, 2 acyl side, 3 side chain; on linkers, the order of the positions; unused ones are H or OH. Bridge positions count the residues as written; N and C are the ends. Square brackets hold non-standard residues; d marks the D form. Peptide text beside a SMILES is read from it. I, II: the chains in the order shown. Actinocin(9to1) = Cc1c2oc3c(C)ccc(C(=O)[*:1])c3nc-2c(C(=O)[*:2])c(N)c1=O; NMeV = CN[C@H](C(=O)O)C(C)C; Sar = CNCC(=O)O

Key:
Assay in all cases: qHTS profiling for inhibitors of Plasmodium falciparum proliferation (AID 504749); also: nearly all actives have a fitted effect of over 60% in size
Details in all cases: P. falciparum in erythrocytes, SYBR Green DNA, 72 h; series mostly up to 28.7 µM
CP291 = system: CP291
Procedure, shortened: (§1)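 Infected RBCs, 0.3% parasitemia/2.5% Hct final; cpd 72 h, 37 C, 5% CO2; lysis buffer with saponin/triton/SYBR Green I, o/n RT dark; FI 485/535; norm. to artemisinin (0.29 uM) and DMSO.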

CP297 = system: CP297
Procedure, shortened: as §1

CP305 = system: CP305
Procedure, shortened: as §1

CP315 = system: CP315
Procedure, shortened: as §1

CP325 = system: CP325
Procedure, shortened: as §1

CP329 = system: CP329
Procedure, shortened: as §1

CP335 = system: CP335
Procedure, shortened: as §1

DFO2036 = system: DFO2036
Procedure, shortened: as §1

DIV14 = system: DIV14
Procedure, shortened: as §1

DIV17 = system: DIV17
Procedure, shortened: as §1

DIV30 = system: DIV30
Procedure, shortened: as §1

Dd2 = system: Dd2
Procedure, shortened: as §1

ECU = system: ECU
Procedure, shortened: as §1

FAB9 = system: FAB9
Procedure, shortened: as §1

GB4 = system: GB4
Procedure, shortened: as §1

HB3 = system: HB3
Procedure, shortened: as §1

ICS = system: ICS
Procedure, shortened: as §1

JCK = system: JCK
Procedure, shortened: as §1

N140 = system: N140
Procedure, shortened: as §1

P93_24 = system: P93_24
Procedure, shortened: as §1
Potency is read from the fitted curve at half-maximal effect.

Row | SMILES | Potency (CP291) | Potency (CP297) | Potency (CP305) | Potency (CP315) | Potency (CP325) | Potency (CP329) | Potency (CP335) | Potency (DFO2036) | Potency (DIV14) | Potency (DIV17) | Potency (DIV30) | Potency (Dd2) | Potency (ECU) | Potency (FAB9) | Potency (GB4) | Potency (HB3) | Potency (ICS) | Potency (JCK) | Potency (N140) | Potency (P93_24)
1 | CCCCOc1ccc(C(=O)CCN2CCCCC2)cc1 | inactive | inactive | inactive | inactive | inactive | inactive | inactive | inactive | inactive | inactive | inactive | inactive | inactive | inactive | inactive | inactive | inactive | inactive | inactive | inactive
2 | CCCCCCC[N+](CC)(CC)CCCCc1ccc(Cl)cc1 | 1.81 µM (active) | 2.03 µM (active) | 0.572 µM (active) | 2.28 µM (active) | 2.28 µM (active) | 1.81 µM (active) | 1.81 µM (active) | 1.78 µM (active) | 0.809 µM (active) | 0.809 µM (active) | 2.28 µM (active) | 2 µM (active) | 1.58 µM (active) | 3.55 µM (active) | 0.721 µM (active) | 2.51 µM (active) | 0.708 µM (active) | 3.16 µM (active) | 2.51 µM (active) | 2.24 µM (active)
3 | CCCn1c(=O)[nH]c(=O)c2[nH]cnc21 | inactive | inactive | inactive | inactive | inactive | inactive | inactive | inactive | inactive | inactive | inactive | inactive | inactive | inactive | inactive | inactive | inactive | inactive | inactive | inactive
4 | COc1cccc2c1C(=O)c1c(O)c3c(c(O)c1C2=O)C[C@@](O)(C(C)=O)C[C@@H]3O[C@H]1C[C@H](N)[C@H](O)[C@H](C)O1 | 5.36 µM (active) | 7.57 µM (active) | 4.78 µM (active) | 7.57 µM (active) | 8.49 µM (active) | 6.01 µM (active) | 4.78 µM (active) | 4.47 µM (active) | 1.9 µM (active) | 1.35 µM (active) | 6.75 µM (active) | 2.24 µM (active) | 8.91 µM (active) | 3.98 µM (active) | 1.9 µM (active) | 4.47 µM (active) | 1.41 µM (active) | 11.2 µM (active) | 4.47 µM (active) | 3.98 µM (active)
5 | C[C@]12CC[C@@H]3c4ccc(O)cc4CC[C@H]3[C@@H]1CC[C@@H]2O | inactive | inactive | inactive | inactive | inactive | inactive | inactive | inactive | inactive | inactive | inactive | inactive | inactive | inactive | inactive | inactive | inactive | inactive | inactive | inactive
6 | Nc1ccc(/C=C/c2ccc(N)cc2S(=O)(=O)O)c(S(=O)(=O)O)c1 | inactive | inactive | inactive | inactive | inactive | inactive | inactive | inactive | inactive | inactive | inactive | inactive | inactive | inactive | inactive | inactive | inactive | inactive | inactive | inactive
7 | CCN(CC)C(=O)N1CCN(C)CC1 | inactive | inactive | inactive | inactive | inactive | inactive | inactive | inactive | inactive | inactive | inactive | inactive | inactive | inactive | inactive | inactive | inactive | inactive | inactive | inactive
8 | CCCCCCc1ccc(O)cc1O | inactive | inactive | inactive | inactive | inactive | inactive | inactive | inactive | inactive | inactive | inactive | inactive | inactive | inactive | inactive | inactive | inactive | inactive | inactive | inactive
9 | CC(=O)OCC(=O)NCCCOc1cccc(CN2CCCCC2)c1 | inactive | inactive | inactive | inactive | inactive | inactive | inactive | inactive | inactive | inactive | inactive | inactive | inactive | inactive | inactive | inactive | inactive | inactive | inactive | inactive
10 | COc1cc(OC)cc(OC)c1 | inactive | inactive | inactive | inactive | inactive | inactive | inactive | inactive | inactive | inactive | inactive | inactive | inactive | inactive | inactive | inactive | inactive | inactive | inactive | inactive
11 | OCc1ccccc1O | inactive | inactive | inactive | inactive | inactive | inactive | inactive | inactive | inactive | inactive | inactive | inactive | inactive | inactive | inactive | inactive | inactive | inactive | inactive | inactive
12 | O=C(OCCOCCO)c1ccccc1Nc1cccc(C(F)(F)F)c1 | inactive | inactive | inactive | inactive | inactive | inactive | inactive | inactive | inactive | inactive | inactive | inactive | inactive | inactive | inactive | inactive | inactive | inactive | inactive | inactive
13 | CCOc1ccc(NC(=O)CC(C)O)cc1 (stereo not given) | inactive | inactive | inactive | inactive | inactive | inactive | inactive | inactive | inactive | inactive | inactive | inactive | inactive | inactive | inactive | inactive | inactive | inactive | inactive | inactive
14 | Cc1c(C)n(Cc2ccccc2)c2ccc(C(=O)OCCN(C)C)cc12 | inactive | inactive | inactive | inactive | inactive | inactive | inactive | inactive | inactive | inactive | inactive | inactive | inactive | inactive |  | inactive |  | inactive | inactive | inactive
15 | O=C1c2ccccc2C(=O)C1c1ccccc1 | inactive | inactive | inactive | inactive | inactive | inactive | inactive | inactive | inactive | inactive | inactive | inactive | inactive | inactive | inactive | inactive | inactive | inactive | inactive | inactive
16 | Cc1c2oc3c(C)ccc(C(=O)N[C@@H]4C(=O)N[C@H](C(C)C)C(=O)N5CCC[C@H]5C(=O)N(C)CC(=O)N(C)[C@@H](C(C)C)C(=O)O[C@@H]4C)c3nc-2c(C(=O)N[C@@H]2C(=O)N[C@H](C(C)C)C(=O)N3CCC[C@H]3C(=O)N(C)CC(=O)N(C)[C@@H](C(C)C)C(=O)O[C@@H]2C)c(N)c1=O (I: T[dV]P[Sar][NMeV] / II: T[dV]P[Sar][NMeV]; ester I:1-I:C, II:1-II:C; linker I:N-II:N via Actinocin(9to1)) | 0.0054 µM (active) | 0.006 µM (active) | 0.0054 µM (active) | 0.0076 µM (active) | 0.0054 µM (active) | 0.006 µM (active) | 0.0019 µM (active) | 0.0032 µM (active) | 0.0038 µM (active) | 0.0054 µM (active) | 0.0076 µM (active) | 0.0045 µM (active) | 0.0032 µM (active) | 0.0112 µM (active) | 0.0048 µM (active) | 0.005 µM (active) | 0.0025 µM (active) |  | 0.0035 µM (active) | 0.005 µM (active)
17 | CC(C)COC(=O)OCN1C(=O)CN(CCN2CC(=O)N(COC(=O)OCC(C)C)C(=O)C2)CC1=O | inactive | inactive | inactive | inactive | inactive | inactive | inactive | inactive | inactive | inactive | inactive | inactive | inactive | inactive | inactive | inactive | inactive | inactive | inactive | inactive
18 | C1CCc2nnnn2CC1 | inactive | inactive | inactive | inactive | inactive | inactive | inactive | inactive | inactive | inactive | inactive | inactive | inactive | inactive | inactive | inactive | inactive | inactive | inactive | inactive
19 | C[C@@H]1C(=O)NC2=Nc3cccc(Cl)c3CN21 | inactive | inactive | inactive | inactive | inactive | inactive | inactive | inactive |  | inactive | inactive | inactive | inactive | inactive |  | inactive |  | inactive | inactive | inactive
20 | CC(=O)c1ccc2c(c1)N(CCCN1CCC(CCO)CC1)c1ccccc1S2 | inactive | inactive | inactive | inactive | inactive | inactive |  | inactive |  |  | inactive |  | inactive | inactive |  | inactive |  | inactive | inactive | 
21 | COC(=O)[C@H]1[C@H]2C[C@H]3c4[nH]c5ccccc5c4CCN3C[C@H]2CC[C@@H]1O | inactive | inactive | inactive | inactive | inactive | inactive | inactive |  | inactive | inactive | inactive |  |  |  | inactive |  |  |  |  | 
22 | Nc1cc(Cl)c(NC2=NCCN2)c(Cl)c1 | inactive | inactive | inactive | inactive | inactive | inactive | inactive | inactive |  | inactive | inactive | inactive | inactive | inactive | inactive | inactive | inactive | inactive | inactive | inactive
23 | CN1C2CCC1CC(OC(=O)c1c[nH]c3ccccc13)C2 (stereo not given) | inactive | inactive | inactive | inactive | inactive | inactive | inactive | inactive |  | inactive | inactive | inactive | inactive | inactive | inactive | inactive | inactive | inactive | inactive | inactive
24 | CCOC(=O)/C=C(C)/C=C/C=C(C)/C=C/c1c(C)cc(OC)c(C)c1C | inactive | inactive | inactive | inactive | inactive | inactive |  |  | inactive |  | inactive |  |  | inactive | inactive |  |  | inactive |  | 
25 | CC1=C(C(=O)OC(C)C)C(c2cccc([N+](=O)[O-])c2)C(C(=O)OC2CN(C(c3ccccc3)c3ccccc3)C2)=C(N)N1 (stereo not given) | 8.49 µM (active) | 13.5 µM (active) | 7.57 µM (active) | 13.5 µM (active) | 6.01 µM (active) | 6.01 µM (active) | 4.78 µM (active) | 7.08 µM (active) | 7.57 µM (active) | 9.53 µM (active) |  | 11.2 µM (active) | 7.08 µM (active) |  | 6.01 µM (active) | 11.2 µM (active) | 4.47 µM (active) |  | 7.94 µM (active) | 6.31 µM (active)
26 | C#C[C@]1(O)CC[C@H]2[C@@H]3CCc4cc(OC5CCCC5)ccc4[C@H]3CC[C@@]21C | inactive | inactive | inactive | inactive | inactive | inactive |  | inactive |  | inactive | inactive | inactive | inactive | inactive |  | inactive |  | inactive | inactive | inactive
